High-throughput results: PubChem BioAssay, several laboratories
Sampled rows, rich in hits. Any-hit rate of the full collection: about 1.6%.
MLLE-PAM2 inh: blocks PAM2 peptide binding to the PABP1 MLLE domain | P11940 | GST-MLLE / FITC-PAM2 fluorescence polarization | inhibition, % at 20 µM | hit rate 0.36% among 360,000; in the data active = inhibition above about 35%, passing the limit was not always enough
Target sequence (P11940 whole entry, looked up, the tested form may be a part): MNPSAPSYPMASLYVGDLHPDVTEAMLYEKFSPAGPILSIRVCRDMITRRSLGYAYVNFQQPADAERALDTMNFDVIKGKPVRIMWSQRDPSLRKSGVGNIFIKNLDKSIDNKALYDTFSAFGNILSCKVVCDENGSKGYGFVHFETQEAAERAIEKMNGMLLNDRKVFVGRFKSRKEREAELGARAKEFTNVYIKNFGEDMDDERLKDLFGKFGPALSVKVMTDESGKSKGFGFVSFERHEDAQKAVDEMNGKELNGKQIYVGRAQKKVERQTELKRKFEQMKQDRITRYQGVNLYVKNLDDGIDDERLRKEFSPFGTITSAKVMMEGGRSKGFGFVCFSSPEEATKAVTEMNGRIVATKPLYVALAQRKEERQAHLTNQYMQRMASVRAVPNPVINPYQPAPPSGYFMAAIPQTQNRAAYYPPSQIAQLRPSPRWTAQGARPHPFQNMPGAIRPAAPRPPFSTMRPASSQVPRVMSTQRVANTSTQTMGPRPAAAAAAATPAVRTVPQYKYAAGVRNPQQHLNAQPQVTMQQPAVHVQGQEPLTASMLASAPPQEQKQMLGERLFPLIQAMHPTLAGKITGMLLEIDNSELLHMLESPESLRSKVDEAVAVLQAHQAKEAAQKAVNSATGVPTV
eIF4E 4G PPI: inhibitors of eIF4E and eIF4G interaction in translation initiation | P63073+Q04637 | TR-FRET eIF4E-eIF4GI(517-606) binding, 2 h | inhibition, % at 21.7 µM | hit rate 0.37% among 220,000;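 active = inhibition above about 30%, limit read from the data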
eIF4H inh: inhibitors of RNA binding by human eIF4H | Q15056 | eIF4H fluorescence polarization binding assay | inhibition, % at 35 µM | hit rate 0.94% among 290,000;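 note: calls also rest on retests at 20 µM and on dose response follow-up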
PERK inh: inhibitors of human PERK kinase | CHO PERK-DD fusion, SEAP luminescence translation reporter | Q9NZJ5 | hit rate 0.17% among 220,000 | inhibition, % at 5.6 µM;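 active = inhibition above the mean inhibition of all tested compounds plus 3 SD, set separately per screening campaign, cut at about 2.9% in these data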;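 note: PERK kinase domain activated by AP20187 dimerizer at 100 nM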
PABP FP inh: PABP-poly(A) binding inhibition; PABP-poly(A) RNA binding, fluorescence polarization; inhibition, % at 35 µM; P11940; hit rate 1% among 290,000;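 note: calls also rest on retests at 20 µM and on dose response follow-up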
Each line names hits and unclear results; the compound was inactive in the other large screens; [ ] = another dose, or the depositor's remark. Unless noted, the rule behind the calls is not given here.

CC1CCN(CC(=O)Nc2sc3c(c2C#N)CCC3)CC1	eIF4H inh 50
CC(=O)NCCN=C(C)c1sc2ccccc2c1O	MLLE-PAM2 inh 35.2
COc1ccccc1NC(=S)NC1CCCCCCCCCCC1	none
O=C(O)CCN1C(=O)c2ccc(NC(=O)c3ccco3)cc2C1=O	none
Cc1cc(C(=O)CSc2nnc(-c3ccncc3)n2-c2ccccc2)c(C)n1C	eIF4H inh 120, PABP FP inh 126
CN(C)CCN1C(=O)c2cccc3cc([N+](=O)[O-])cc(c23)C1=O	MLLE-PAM2 inh 81 (no result: eIF4E 4G PPI, eIF4H inh, PERK inh, PABP FP inh)
O=C(CCCN1C(=O)/C(=C\c2ccco2)SC1=S)Nc1ccc2ccccc2c1	eIF4H inh 78, PABP FP inh 1.4
CCCC(=O)C1=C(O)C(C(=O)OC)C(C)(C)CC1=Nc1ccc(Br)cc1 (stereo unspecified)	none
CC(C)c1ccc(S(=O)(=O)N2CCC(C(=O)N3CCN(c4cccc(Cl)c4)CC3)CC2)cc1	none (no result: eIF4E 4G PPI, eIF4H inh, PERK inh, PABP FP inh)
CC1=C(C(=O)Nc2ccccc2)C(c2ccc(C)o2)n2c(s/c(=C\c3ccco3)c2=O)=N1 (stereo unspecified)	eIF4H inh 84, PABP FP inh 101
Cc1ccc(S(=O)(=O)C(C#N)c2nc3ccccc3nc2N2CCN(C)CC2)cc1C (stereo unspecified)	eIF4H inh 122, PABP FP inh 119
O=C1CCCC(O)=C1N=Nc1ccc(C(=O)O)cc1	eIF4H inh 102, PABP FP inh 79
O=C(O)c1csc(Cc2ccccc2)n1	none
CCCCCc1ccc(C(=O)CCCC)c(=S)[nH]1	MLLE-PAM2 inh 38
O=C(c1ccc(F)cc1)[C@@H]1[C@@H](C(=O)c2ccccc2)[C@@]2(C(=O)Nc3ccccc32)[C@H]2c3ccccc3C=CN12	eIF4H inh 51 (no result: MLLE-PAM2 inh)
CN(C)c1ccc(C2Nc3ccccc3C(=O)N2CCN2CCNC2=O)cc1 (stereo unspecified)	none
CC1CCc2c(sc3ncnc(NCCN4CCOCC4)c23)C1 (stereo unspecified)	eIF4E 4G PPI 50.5 (no result: PERK inh)
COc1ccc(OC)c(-c2c3cc(O)c(=O)cc-3oc3cc(O)c(O)cc23)c1	eIF4E 4G PPI 51[fluorescence artefact?], eIF4H inh inconclusive
N#CC(C(=O)NCCc1ccccc1)c1nc2ccccc2nc1N1CCCCC1 (stereo unspecified)	none
CCc1ccc(C(=O)CSC2=C(C#N)C(c3ccco3)C(C(C)=O)=C(C)N2)cc1 (stereo unspecified)	eIF4H inh 71.5 (no result: MLLE-PAM2 inh)
COCc1cc(=O)[nH]c(SCCS(=O)(=O)c2ccc(C)cc2)n1	none
COc1cccc(CN2CCC(C(=O)N3CCN(c4ccccc4F)CC3)CC2)c1	eIF4H inh 61.1
CSc1nc(Sc2ccccc2)c2ccccc2n1	none
Cc1oc(-c2ccc(F)cc2)cc1-c1nn2c(-c3ccoc3C)nnc2s1	eIF4H inh 79.5, PABP FP inh 63.2 (no result: eIF4E 4G PPI, PERK inh)
COc1ccc(Cc2nc3ccc(C(=O)NCCc4ccncc4)cc3o2)cc1OC	none (no result: eIF4E 4G PPI, PERK inh)
CSc1ccc(C=NNc2ccc(S(=O)(=O)Nc3ccccc3C(=O)O)cc2[N+](=O)[O-])cc1	none (no result: eIF4E 4G PPI, eIF4H inh, PERK inh, PABP FP inh)
COc1cccc(CC(=O)N2CCN(c3ccccc3[N+](=O)[O-])CC2)c1	eIF4H inh 52.1, PABP FP inh active
O=C(O)Cn1cnc2c(=S)nc[nH]c21	PERK inh 3.7
CC(C)c1nnc(NC(=O)C2c3ccccc3Oc3ccccc32)s1	none
O=c1cc(O)c(-c2ccc(Cl)c(Cl)c2)c(Cl)[nH]1	eIF4H inh 81.9, PABP FP inh 7.5
O=C(NP(=O)(N1CCCC1)N1CCCC1)C1=C(N2CCOCC2)/C(=C/c2cccc([N+](=O)[O-])c2)CC1	none
Cc1[nH][nH]c(=O)c1C(c1ccc(-c2cccc(Cl)c2)o1)c1c(C)[nH][nH]c1=O	none
CCCN1C(=O)SC(CC(=O)Nc2ccc(C)cc2)C1=O (stereo unspecified)	MLLE-PAM2 inh 45.2
Cc1ccc(S(=O)(=O)c2cc3c(=O)n4ccccc4nc3n(Cc3ccco3)c2=N)cc1C	eIF4H inh 67, PABP FP inh 60 (no result: MLLE-PAM2 inh)
CC(C)C(=O)Nc1cccc(NC(=S)NC(=O)c2ccc([N+](=O)[O-])cc2)c1	none
C[C@H]1CC[C@]2(O[C@H](CCO)C[C@H](O)[C@H]2O)O1	none (no result: eIF4E 4G PPI, eIF4H inh, PERK inh, PABP FP inh)
COCCOC(=O)c1c(N)n(CCCN2CCOCC2)c2nc3ccccc3nc12	eIF4E 4G PPI 92
COc1cc2c(cc1OC)C1(CCCCC1)CN(C)C2	none
CN1CCc2c(sc3c2C(=O)NC(c2ccccn2)N3)C1 (stereo unspecified)	eIF4H inh inconclusive, PABP FP inh inconclusive
CCn1c(=S)[nH]c2scc(-c3cccs3)c2c1=O	none
CC/C(=C/c1sc2ccc(C)cc2[n+]1CCCS(=O)(=O)[O-])SC	none (no result: MLLE-PAM2 inh)
COc1ccc(S(=O)(=O)N2CCC3(CC2)OCCO3)cc1	none
CC(C)CC(=O)N=Nc1c(O)[nH]c2ccccc12	none
CC(=O)c1nn(-c2cccc(Br)c2)cc1C(=O)c1ccco1	none
CCOc1ccc(NC(=S)NC(=O)c2c(Br)cnn2C)c([N+](=O)[O-])c1	none
CC(=O)Nc1ccc(NC(=S)NC(=O)c2ccc(-c3ccccc3)cc2)cc1	none (no result: eIF4E 4G PPI, eIF4H inh, PERK inh, PABP FP inh)
Cc1ccccc1NC(=O)CN1C(=O)S/C(=C\c2cccn2-c2cccc(C(=O)O)c2)C1=O	eIF4H inh 81, PABP FP inh 38
CCN(CC)c1ccc(/C=C2\CCC(/C=C(\C#N)C(=O)Nc3ccccc3F)=C2N2CCOCC2)cc1	eIF4H inh 61
CCCCc1cc(=O)oc2c(CN3CCCC3)c(O)ccc12	none (no result: eIF4E 4G PPI)
c1csc(Cc2nn3c(-c4n[nH]c5c4CCC5)nnc3s2)c1	PABP FP inh 15
Cc1cccc(C)c1OCC(C)N (stereo unspecified)	eIF4E 4G PPI 85 (no result: PERK inh)
COc1cc(C2c3sc(=O)[nH]c3SC3C(=O)N(c4ccc(Br)cc4)C(=O)C32)ccc1O (stereo unspecified)	MLLE-PAM2 inh 47
COc1cc(CNC(C)(C)CO)cc(Br)c1OCc1ccc(Cl)cc1Cl	none
C/C(=N\Nc1ccc2nncn2n1)c1ccccn1	none
CC(=O)N1CCc2[nH]c3ccccc3c2C1	PERK inh 3.3
COc1ccc(N2CCN(S(=O)(=O)c3ccc4c(c3)NC(=O)CC(=O)N4)CC2)cc1	none (no result: eIF4E 4G PPI, PERK inh)
CCOC(=O)Cn1c2ccccc2c2nc3ccccc3nc21	none
C/C(=N\NC(N)=S)C1=CCC2C3CC[C@H]4CC(O)CC[C@]4(C)C3CC[C@]12C (stereo partly specified)	none (no result: eIF4E 4G PPI, PERK inh)
CCOC(=O)c1sc(NC(=O)CSc2nccn2C)nc1C	none (no result: eIF4E 4G PPI, PERK inh)
CN1CCN(C2=C(Cl)C(=O)N(Cc3ccccc3)C2=O)CC1	eIF4H inh 89, PABP FP inh 90
CNc1sc(C(=O)c2ccccc2F)c(N)c1-c1nc2ccccc2s1	MLLE-PAM2 inh 41
CCOC(=O)c1ccc2c(c1)[n+](CC)c(C)n2-c1ccccc1	PABP FP inh 73
O=C(CN1C(=O)/C(=C\c2ccco2)SC1=S)Nc1ccc(O)cc1C(=O)O	eIF4H inh 79, PABP FP inh 117 (no result: eIF4E 4G PPI, PERK inh)
O=C(CN1C(=O)S/C(=C\c2ccccc2)C1=O)NNC(=O)c1ccccc1O	eIF4H inh 7.4, PABP FP inh 97
